According to ChEMBL document CHEMBL4513146, “CO-ADD screening of Karazin Kharkiv National University (Ukraine) compounds”:
Entries with a potency or affinity are not part of this list.

Key:
Klebsiella pneumoniae = settings: Concentration 32 ug.mL-1;; ASSAY_TEST Inhibition of Bacterial Growth; detection method Absorption (OD600); MEDIA CAMHB; plate type 384well; NBS; CORNING #3640; time 18 hr
Candida albicans = settings: Concentration 32 ug.mL-1; ASSAY_TEST Inhibition of Fungal Growth; detection method Absorption (OD530)
Cryptococcus neoformans = settings: Concentration 32 ug.mL-1; ASSAY_TEST Inhibition of Fungal Growth; detection method Resazurin; Absorption (OD600-OD570); plate type 384well; NBS; CORNING #3640

Compound	Inhibition (Klebsiella pneumoniae)	Inhibition (Candida albicans)	Inhibition (Cryptococcus neoformans)
COc1ccc(-c2cc3c4nn(CC(=O)Nc5cc(OC)cc(OC)c5)c(=O)n4ccn3n2)cc1	0.53%	33.73%	-18.18%
Cc1ccc(NC(=O)Cn2c(=O)c3nnc(C)n3c3ccccc32)cc1C	6.79%	0.69%	-4.45%
Cc1ccc(NC(=O)Cn2nc3c4cc(-c5ccc(C)c(C)c5)nn4ccn3c2=O)cc1C	4.54%	4.1%	-9.03%
Cc1ccc(CNC(=O)Cn2nc3ccc(SC4CCCCC4)nn3c2=O)cc1	11.36%	13.29%	-15.57%
CCCCn1c(=O)c2sccc2n2c(=O)n(CC(=O)c3ccc(OC)cc3)nc12	1.02%	4.16%	-36.83%
CCCCc1ccc(NC(=O)Cn2nc3c(SC4CCCCC4)nccn3c2=O)cc1	1.99%	20.8%	-5.76%
Cc1ccc(NC(=O)Cn2nc3c4cc(-c5ccc(Cl)cc5)nn4ccn3c2=O)cc1F	4.91%	-0.67%	-19.64%
O=C(Cn1nc2c(Sc3cccc(F)c3)nccn2c1=O)Nc1cccc(C(F)(F)F)c1	14.77%	-0.63%	-9.77%
COc1cccc(Sc2nc3ccccc3n3c(=O)n(CC(=O)Nc4ccccc4)nc23)c1	3.34%	1.24%	-26.53%
O=C(Cn1nc2ccc(Sc3cccc(F)c3)nn2c1=O)Nc1cccc(Cl)c1	-3.42%	11.97%	-3.34%
Cc1cc(C)cc(N(Cc2cc(C)ccc2C)S(=O)(=O)c2cccn3c(C)nnc23)c1	4.69%	1.02%	-8.76%
CCOc1ccccc1NC(=O)Cn1nc2c3cc(-c4ccc(Cl)cc4)nn3ccn2c1=O	12.1%	2.9%	-13.93%
CCc1nnc2c(S(=O)(=O)N(Cc3ccccc3C)c3ccc(Cl)cc3)cccn12	3.29%	6.38%	-5.94%
COc1ccc(NC(=O)CSc2nnc3c(=O)n(-c4cccc(F)c4)ccn23)cc1OC	7.43%	3.49%	-8.06%
COc1ccc(N(Cc2cc(F)cc(F)c2)S(=O)(=O)c2ccc3nnc(C)n3c2)cc1	10.99%	0.79%	-7.83%
Cc1ccc(Oc2nc3ccccc3n3c(=O)n(CC(=O)Nc4cccc(C(F)(F)F)c4)nc23)cc1	8.2%	1.82%	-21.42%
Cc1ccc(-c2cc3c4nn(CC(=O)Nc5cccc(Br)c5)c(=O)n4ccn3n2)cc1	10.81%	6.28%	-43.73%
COc1ccc(NC(=O)Cn2nc3c(Sc4ccccc4)nccn3c2=O)cc1Cl	-2.59%	0.73%	2.33%
C=Cc1ccc(CSc2nnc3c(=O)n(-c4ccc(F)cc4)ccn23)cc1	9.66%	4.46%	-8.26%
Cc1ccc(Oc2nccn3c(=O)n(CC(=O)Nc4ccccc4Br)nc23)cc1	15.36%	1.31%	-18.92%
Cc1ccccc1NC(=O)Cn1nc2c(SC3CCCCC3)nccn2c1=O	5.55%	-0.37%	-26.02%
CC1CCCN(c2nccn3c(=O)n(CC(=O)Nc4ccc(Br)cc4F)nc23)C1 (centres undefined)	5.81%	5.05%	-8.97%
Cc1cccc(CN(c2ccc(Cl)cc2)S(=O)(=O)c2cccn3c(C)nnc23)c1	9.48%	1.95%	-9.68%
COc1ccc(-c2nc(CSc3nc4ccccc4n4c(C(C)C)nnc34)c(C)o2)cc1	4.67%	2.32%	-16.11%
Cc1ccc(NC(=O)Cn2nc3c(SCc4ccc(Cl)cc4)nccn3c2=O)c(C)c1	13.7%	0.54%	-21.97%
CCN(CCCNC(=O)CCc1nnc2ccc(-c3ccccc3)nn12)c1ccccc1	9.95%	3.75%	-0.38%
Cc1ccc(N(CC(=O)OC(C)(C)C)S(=O)(=O)c2ccc3nnc(C)n3c2)cc1	4.9%	1.78%	-16.68%
Cc1nnc2ccc(S(=O)(=O)N(Cc3cccc(F)c3)c3ccc4c(c3)OCO4)cn12	1.28%	3.36%	-7.24%
